± gives the standard deviation of the averaged measurements.

For the assay, the system named is E. coli BW25113 marRABp lux reporter. Nature of the assay: promoter activity interaction Z-score (Lux/OD deviation from empty-vector control); higher = stronger promoter induction by the compound. How it is done:
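E. coli BW25113 (wild type or ΔmarA/ΔsoxS/Δrob) carrying pTU175 luxCDABE promoter reporters was grown in LB in 384-well plates at 37°C with each of 94 compounds at 4 two-fold concentrations, in biological duplicates. Luminescence and OD600 were read every 30 min for 12 h and integrated as AUC over 8 h (0-8 h WT, 1-9 h mutants). Lux AUC was divided by OD AUC; the interaction score is the residual of a Huber robust fit of each promoter against the empty-vector control, then Z-transformed per promoter.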

Where [1] appears, read: 2.6 µg/ml, genetic background: wild type.
Setting [2] is: 2.6 µg/ml, genetic background: ΔmarA.
Setting [3] is: 2.6 µg/ml, genetic background: Δrob.
Where [4] appears, read: 2.6 µg/ml, genetic background: ΔsoxS.

Consider `Cc1c(N)nc([C@H](CC(N)=O)NC[C@H](N)C(N)=O)nc1C(=O)N[C@H](C(=O)N[C@H](C)[C@@H](O)[C@H](C)C(=O)N[C@H](C(=O)NCCc1nc(-c2nc(C(=O)NCCC[S+](C)C)cs2)cs1)[C@@H](C)O)[C@@H](OC1OC(CO)C(O)C(O)C1OC1OC(CO)C(O)C(OC(N)=O)C1O)c1cnc[nH]1` (stereo not given in full) [Bleomycin], for which the “promoter activity interaction Z-score” value runs as follows: (0.038 µg/ml, genetic background: wild type) -0.417 ± 0.23; (0.038 µg/ml, genetic background: ΔmarA) -0.0394 ± 0.031; (0.038 µg/ml, genetic background: Δrob) -0.132 ± 0.16; (0.038 µg/ml, genetic background: ΔsoxS) 0.0622 ± 0.095; (0.076 µg/ml, genetic background: wild type) 0.0986 ± 0.2; (0.076 µg/ml, genetic background: ΔmarA) 0.278 ± 0.39. Further, the “promoter activity interaction Z-score” value by setting is: (0.076 µg/ml, genetic background: Δrob) 0.331 ± 0.28; (0.076 µg/ml, genetic background: ΔsoxS) 0.321 ± 0.053; (0.15 µg/ml, genetic background: wild type) 0.24 ± 0.21; (0.15 µg/ml, genetic background: ΔmarA) 0.245 ± 0.13; (0.15 µg/ml, genetic background: Δrob) 0.652 ± 0.46; (0.15 µg/ml, genetic background: ΔsoxS) 0.457 ± 0.048. Moreover, the “promoter activity interaction Z-score” value (0.3 µg/ml, genetic background: wild type) is 2.68 ± 0.29.
Take `C[n+]1ccc(-c2cc[n+](C)cc2)cc1` [Paraquat]: the “promoter activity interaction Z-score” value (0.64 µg/ml, genetic background: wild type) turned out to be 0.0393 ± 0.059; the “promoter activity interaction Z-score” value (0.64 µg/ml, genetic background: ΔmarA) was 0.259 ± 0.056; the “promoter activity interaction Z-score” value (0.64 µg/ml, genetic background: Δrob) stood at 0.471 ± 0.061; the “promoter activity interaction Z-score” value (0.64 µg/ml, genetic background: ΔsoxS) stood at 0.397 ± 0.44; the “promoter activity interaction Z-score” value (1.3 µg/ml, genetic background: wild type) was 0.123 ± 0.012; the “promoter activity interaction Z-score” value (1.3 µg/ml, genetic background: ΔmarA) stood at 0.332 ± 0.16. In addition, the “promoter activity interaction Z-score” value by setting is: (1.3 µg/ml, genetic background: Δrob) 0.857 ± 0.029; (1.3 µg/ml, genetic background: ΔsoxS) 0.407 ± 0.47; under setting [1], 0.508 ± 0.11; under setting [2], 0.467 ± 0.19; under setting [3], 1.16 ± 0.33; under setting [4], 0.215 ± 0.34. In addition, the “promoter activity interaction Z-score” value amounted to 1.52 ± 0.99 (5.1 µg/ml, genetic background: wild type); 1.25 ± 0.44 (5.1 µg/ml, genetic background: ΔmarA); 2.54 ± 0.066 (5.1 µg/ml, genetic background: Δrob); 0.698 ± 0.45 (5.1 µg/ml, genetic background: ΔsoxS).
Regarding `CC(=O)N[C@H]1[C@@H](O[C@@H]2O[C@H](CC(O)[C@H]3O[C@@H](n4ccc(=O)[nH]c4=O)[C@H](O)[C@@H]3O)[C@H](O)[C@H](O)[C@H]2NC(=O)/C=C/CC(C)C)O[C@H](CO)[C@@H](N)[C@@H]1O` (stereo not given in full) [Tunicamycin], the “promoter activity interaction Z-score” value is -0.437 ± 0.048 under setting [1]; -0.39 ± 0.54 under setting [2]; -0.2 ± 0.15 under setting [3]; -0.379 ± 0.38 under setting [4]; -0.455 ± 0.15 (5.3 µg/ml, genetic background: wild type); -0.634 ± 0.41 (5.3 µg/ml, genetic background: ΔmarA). The “promoter activity interaction Z-score” value reads like this: (5.3 µg/ml, genetic background: Δrob) -0.284 ± 0.008; (5.3 µg/ml, genetic background: ΔsoxS) -0.282 ± 0.18; (10.6 µg/ml, genetic background: wild type) -0.326 ± 0.14; (10.6 µg/ml, genetic background: ΔmarA) -0.464 ± 0.54; (10.6 µg/ml, genetic background: Δrob) -0.127 ± 0.2; (10.6 µg/ml, genetic background: ΔsoxS) -0.485 ± 0.34. Moreover, the “promoter activity interaction Z-score” value reads like this: (21.1 µg/ml, genetic background: wild type) -0.471 ± 0.16; (21.1 µg/ml, genetic background: ΔmarA) -0.634 ± 0.25; (21.1 µg/ml, genetic background: Δrob) -0.663 ± 0.56; (21.1 µg/ml, genetic background: ΔsoxS) -0.645 ± 0.46.

Values taken from the supplement of paper PMC12282887.
